Laboratory results taken from PubChem BioAssay.
Where “and” joins values, the source holds several entries; their conditions need not be identical. Equal values may be shown once. Calls of active or inactive are those of the source.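 How the source made its calls: active means inhibition at or above 50% relative to wild type and mutant plate controls; inactive means inhibition below 50%.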

Assay: inhibitors of Chlamydomonas gravitaxis, primary screen, whole organism, Chlamydomonas reinhardtii, WT vs cilia-less mutant, absorbance, 96-well (AID 463189);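 further: 0% = wild type cc124 cells in DMSO and 100% = ciliumless bld1 mutant cells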
Conditions: OD600 absorbance, 2 days, at 10 µM, stronger effect = higher value
With `CN1C2CCC1CC(OC(c1ccccc1)c1ccccc1N)C2` (stereo not drawn) the inhibition was -4.19% (inactive).
In the case of `CCn1cc(C(=O)O)c(=O)c2ccc(C)nc21`, the inhibition is reported as -5.13% (inactive) and 33.3% (inactive).
For `NNCc1cccc(O)c1`, the inhibition was -4.41% (inactive).
For `Cc1[nH]c2ccc(O)cc2c1CCN`, the inhibition was 5.71% (inactive).
For `CCCN1CCC[C@@H]2Cc3nc(N)ncc3C[C@H]21`, the inhibition was 4.12% (inactive).
For `CCCN(CCC)C1Cc2cc(OC)c(OC)cc2C1`, the inhibition was -11.6% (inactive).
For `CCCC[N+]1(C)C2CC(OC(=O)[C@H](CO)c3ccccc3)CC1C1OC12` (stereo partly drawn), the inhibition was -7.48% (inactive).
In the case of `CCCCC/C=C\C/C=C\C/C=C\C/C=C\CCCC(=O)NCC(=O)O`, the inhibition is reported as -0.074% (inactive).
For `CN1C(=O)CCS(=O)(=O)C1c1ccc(Cl)cc1` (stereo not drawn), the inhibition was 9.97% (inactive).
In the case of `O=P1(N(CCCl)CCCl)NCCCO1` (stereo not drawn), the inhibition is reported as -0.869% (inactive).
For `COc1ccc2c(c1)C13CCCCC1C(C2)N(C)CC3` (stereo not drawn), the inhibition was 6.06% (inactive).
With `C[C@]12CCC3C(CC[C@H]4C[C@H](O)CC[C@]34C)C1CC[C@@H]2C(=O)CO` (stereo partly drawn) the inhibition was 4.52% (inactive).
With `Cc1ncc(CNC(=O)N(CCCl)N=O)c(N)n1` the inhibition was 3.94% (inactive).
With `CC(C)NP(=O)(NC(C)C)OP(=O)(NC(C)C)NC(C)C` the inhibition was 5.29% (inactive).
For `c1ccc2cc(CC3=NCCN3)ccc2c1`, the inhibition was 1.93% (inactive).
In the case of `CC(C)(C)NCC(O)c1ccccc1Cl` (stereo not drawn), the inhibition is reported as 8.05% (inactive).
With `N#CC(C#N)=Cc1ccc(O)c(O)c1` the inhibition was 1.54% (inactive).
With `Oc1ccc2c3c1O[C@H]1[C@@H](O)CC[C@@]4(O)C(C2)N(CC2CCC2)CCC314` (stereo partly drawn) the inhibition was 3.28% (inactive).
In the case of `NCCc1c[nH]c2ccc(O)cc12`, the inhibition is reported as -4.38% (inactive).
With `NC(Cn1oc(=O)[nH]c1=O)C(=O)O` (stereo not drawn) the inhibition was -0.927% (inactive).
For `COC[C@H]1OC(=O)c2coc3c2[C@@]1(C)C1=C(C3=O)C2CCC(=O)[C@@]2(C)C[C@H]1OC(C)=O` (stereo partly drawn), the inhibition was 4.09% (inactive).
For `C/C(O)=C(\C#N)C(=O)Nc1cc(Br)ccc1Br`, the inhibition was 2.1% (inactive).
In the case of `CCn1cnc2c(Nc3cccc(Cl)c3)nc(N[C@@H]3CCCC[C@@H]3N)nc21`, the inhibition is reported as 4.56% (inactive).
For `C[C@H]1C2Cc3ccc(O)cc3C1(C)CCN2CC1CC1` (stereo partly drawn), the inhibition was 8.28% (inactive).
In the case of `CN1CCc2cccc(Cl)c2CC1`, the inhibition is reported as 9.04% (inactive).
In the case of `C=CCN1CCC2(C)c3cc(O)ccc3CC1C2C` (stereo not drawn), the inhibition is reported as 0.366% (inactive).
With `C=CCN1CCc2cccc3c2[C@H]1Cc1ccc(O)c(O)c1-3` the inhibition was 6.2% (inactive).
With `CC(N)Cc1c[nH]c2ccc(OCc3cccs3)cc12` (stereo not drawn) the inhibition was 5.48% (inactive).
In the case of `CC(=O)c1c(O)c(C)c(O)c(Cc2c(O)c3c(c(C(=O)/C=C/c4ccccc4)c2O)OC(C)(C)C=C3)c1O`, the inhibition is reported as -7.31% (inactive).
With `N[C@@H](Cn1ccc(=O)[nH]c1=O)C(=O)O` the inhibition was -4.9% (inactive).
For `CS(=N)(=O)CC[C@H](N)C(=O)O` (stereo partly drawn), the inhibition was 3.52% (inactive).
With `C#CCOC(=O)C1=CCCN(C)C1` the inhibition was 6.87% (inactive).
In the case of `O=C(O)[C@@H]1CCN1`, the inhibition is reported as 2.04% (inactive).
With `COC(=O)[C@@H](N)CCCN=C(N)N[N+](=O)[O-]` the inhibition was -4.62% (inactive).
With `CC(N)C(=O)OC(C)(C)Cc1ccc(Cl)cc1` (stereo not drawn) the inhibition was -6.83% (inactive).
For `COc1ccc(-n2nc(C(F)(F)F)cc2-c2ccc(Cl)cc2)cc1`, the inhibition was -10.1% (inactive).
In the case of `N[C@@H](CCl)C(=O)O`, the inhibition is reported as 3.95% (inactive).
In the case of `CCC1(c2ccc(N)cc2)CCC(=O)NC1=O` (stereo not drawn), the inhibition is reported as -0.133% (inactive).
